This passage reports composite z-score and z-score results from PubChem BioAssay.

Active and inactive are the calls of the source. Unless noted, no rule for the calls is given here.

In experiment [1] the test system is Wnt5a (protein binding on small-molecule microarray). Put plainly: Wnt5a binders on small-molecule microarray, primary screen, biophysical, 635/667 nm fluorescence (AID 1142).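 Also: fluorescence read at 667 nm with signal to noise per printed feature.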 As to conditions: 635 nm fluorescence, higher = more signal.
A short description of experiment [2]: cell viability in Huh7 cells, primary screen, cytotoxicity control for HCV replication inhibitor project, CellTiter-Glo luminescence, basal, 48 h (AID 1143).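 Also: Huh7 hepatoma cells carrying a hepatitis C replication reporter with no stimulus; test concentration not given here.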 As to conditions: Huh7 HCV replicon, higher = more signal, called active from +8 up or from −8 down.
Experiment [3] is described as follows: P. aeruginosa biofilm formation inhibitors, primary screen, PAO1 strain, BacTiter-Glo luminescence, LB-PBS (AID 1144). As to conditions: 12 h, higher = more signal.
Experiment [4] is described as follows: CREB reporter modulators without forskolin, primary screen, cell-based, PC12, CRE-LacZ reporter, unstimulated (AID 1145). As to conditions: no forskolin, luminescence, 4.5 h, higher = more signal, called active from +8 up or from −8 down.
Experiment [5] can be described thus: CREB reporter modulators under forskolin, primary screen, cell-based, PC12, CRE-LacZ reporter, forskolin-stimulated (AID 1146).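 Also: PC12 cells with 6xCRE LacZ reporter stimulated by forskolin 10 µM; beta-galactosidase reporter signal reflecting CREB driven transcription.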 As to conditions: luminescence, 4.5 h, higher = more signal, called active from +8 up or from −8 down.
For experiment [6], the target named is Streptavidin (Streptomyces avidinii) (UniProt P22629). Put plainly: streptavidin binders on small-molecule microarray, primary screen, artefact control for SMM compound annotation, biophysical, 635/667 nm fluorescence (AID 1147).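 Also: signal reflects streptavidin binding to arrayed compounds as a control protein.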 As to conditions: streptavidin binding, higher = more signal.
The nature of experiment [7]: small-molecule binders of probe aInhba, primary screen, biochemical, small-molecule microarray, 635/667 nm fluorescence (AID 1148).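 Also: score merges 667nm spot fluorescence with signal-to-noise for antibody binding to printed compounds.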 As to conditions: higher = more signal.
Experiment [8] deals with Torsin-1A (Homo sapiens) (UniProt O14656). Put plainly: torsin A binders from cell lysate, primary screen, small-molecule microarray, wild-type, 635/667 nm (AID 1149). As to conditions: COS7 hTOR1A-WT lysate, 635 nm fluorescence, higher = more signal.
For experiment [9] the target is unchanged. Put plainly: small-molecule binders of mutant TOR1A in lysate, primary screen, cell lysate, small-molecule microarray, COS7 lysate, 635/667 nm fluorescence (AID 1150).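 Also: score pools 667 nm emission and signal to noise measuring lysate protein binding.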 As to conditions: COS7 hTOR1A mutant lysate, 635 nm fluorescence, higher = more signal.
In experiment [10] the test system is Sonic hedgehog protein (Shh). Put plainly: small-molecule binders of Shh protein, primary screen, biochemical, small-molecule microarray, 635/667 nm fluorescence (AID 1151).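 Also: Shh protein binding to compounds spotted on small-molecule microarray slides; score combines spot fluorescence intensity with signal-to-noise across triplicate slides.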 As to conditions: small-molecule microarray binding, 635 nm fluorescence; higher = more signal.
A short description of experiment [11]: E. coli DRC41 culture turbidity changes, primary screen, E. coli filamentation inducer project, strain DRC41, OD650, 48 h (AID 1152).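 Also: E. coli MC1000 strain DRC41 lacking acrAB efflux pump and sulA.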 As to conditions: E. coli DRC41 (acrAB sulA), higher = more signal, called active from +8 up or from −8 down.
Experiment [12] in a line: small-molecule binders of probe aLefty1, primary screen, biochemical, small-molecule microarray, 635/667 nm fluorescence (AID 1153).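 Also: score merges spot fluorescence with signal-to-noise ratio from the scanned slide images.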 As to conditions: higher = more signal.
A short description of experiment [13]: PSAC antagonists in infected red cells, primary screen, cell-based, P. falciparum Indochina, OD700, 1 h (AID 1154). As to conditions: P. falciparum Indochina infected RBC osmotic lysis, higher = more signal, called active from +8 up or from −8 down.
Experiment [14] in a line: PSAC antagonists in infected red cells, primary screen, cell-based, P. falciparum Indochina, OD700, 2 h (AID 1155).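 Also: lysis reports solute entry through the parasite surface anion channel PSAC; channel blockers reduce lysis of infected cells.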 As to conditions: P. falciparum Indochina infected erythrocytes, osmotic lysis OD700; higher = more signal, called active from +8 up or from −8 down.
The nature of experiment [15]: osmotic lysis modulators in infected erythrocytes, primary screen, PSAC antagonist project, cell-based, P. falciparum Indochina, OD700, 3 h (AID 1156). As to conditions: higher = more signal, called active from +8 up or from −8 down.
The nature of experiment [16]: PSAC antagonists in infected red cells, primary screen, cell-based, P. falciparum Indochina, OD700, 18 h (AID 1157). As to conditions: P. falciparum Indochina infected erythrocytes, osmotic lysis OD700, 18 h; higher = more signal, called active from +8 up or from −8 down.
The nature of experiment [17]: modulators of S6 phosphorylation in cells, primary screen, cell-based, A549, cytoblot, luminescence, serum-stimulated (AID 1158).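 Also: serum-stimulated A549 lung adenocarcinoma cells; signal is phosphorylated S6 detected by cytoblot immunostaining with HRP secondary.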 As to conditions: A549 phospho-S6 cytoblot, 5 h, higher = more signal.
Experiment [18] concerns the target NADPH oxidase 2 (Homo sapiens) (UniProt P04839). Put plainly: NOX2-dependent H2O2 signal modulators, primary screen, NOX inhibitor project, cell-based, HEK293-NOX2, PMA-stimulated, Amplex Red fluorescence (AID 1159). Also: test concentration not given here. As to conditions: 45 min, higher = more signal, called active from +8 up or from −8 down.
Experiment [19] addresses NADPH oxidase 4 (Homo sapiens) (UniProt Q9NPH5). Put plainly: NOX4-dependent H2O2 signal modulators, primary screen, NOX inhibitor project, cell-based, HEK293-NOX4, tetracycline-induced, Amplex Red fluorescence (AID 1160). As to conditions: 45 min, higher = more signal, called active from +8 up or from −8 down.
The target of experiment [20] is NADPH oxidase 5 (Homo sapiens) (UniProt Q96PH1). Put plainly: NOX5-dependent H2O2 signal modulators, primary screen, NOX inhibitor project, cell-based, HEK293-NOX5, Amplex Red fluorescence (AID 1161). As to conditions: HEK293-NOX5, ionomycin, 45 min, higher = more signal.
NADPH oxidase 5 (Homo sapiens), sequence (Q96PH1 whole entry, looked up): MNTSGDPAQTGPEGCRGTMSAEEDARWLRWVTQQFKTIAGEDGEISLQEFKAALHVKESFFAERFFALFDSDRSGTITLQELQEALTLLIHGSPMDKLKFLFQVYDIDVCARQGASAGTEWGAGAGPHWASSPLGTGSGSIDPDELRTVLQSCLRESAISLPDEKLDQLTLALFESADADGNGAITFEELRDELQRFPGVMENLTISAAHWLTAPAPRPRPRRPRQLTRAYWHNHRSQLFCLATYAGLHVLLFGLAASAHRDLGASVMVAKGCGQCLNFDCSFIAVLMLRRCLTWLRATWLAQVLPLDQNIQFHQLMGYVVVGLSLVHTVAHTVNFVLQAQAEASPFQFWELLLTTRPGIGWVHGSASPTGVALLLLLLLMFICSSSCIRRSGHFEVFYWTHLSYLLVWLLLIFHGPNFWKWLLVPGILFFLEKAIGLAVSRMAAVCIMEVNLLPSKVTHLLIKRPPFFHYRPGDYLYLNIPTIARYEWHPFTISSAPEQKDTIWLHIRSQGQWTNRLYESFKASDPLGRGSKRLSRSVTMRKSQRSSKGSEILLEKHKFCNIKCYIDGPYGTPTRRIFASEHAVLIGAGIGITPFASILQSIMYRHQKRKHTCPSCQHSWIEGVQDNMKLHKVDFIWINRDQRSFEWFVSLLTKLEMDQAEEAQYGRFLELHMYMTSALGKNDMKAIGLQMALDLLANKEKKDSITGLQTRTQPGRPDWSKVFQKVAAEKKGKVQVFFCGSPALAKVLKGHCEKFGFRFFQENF

Torsin-1A (Homo sapiens), sequence (O14656 whole entry, looked up): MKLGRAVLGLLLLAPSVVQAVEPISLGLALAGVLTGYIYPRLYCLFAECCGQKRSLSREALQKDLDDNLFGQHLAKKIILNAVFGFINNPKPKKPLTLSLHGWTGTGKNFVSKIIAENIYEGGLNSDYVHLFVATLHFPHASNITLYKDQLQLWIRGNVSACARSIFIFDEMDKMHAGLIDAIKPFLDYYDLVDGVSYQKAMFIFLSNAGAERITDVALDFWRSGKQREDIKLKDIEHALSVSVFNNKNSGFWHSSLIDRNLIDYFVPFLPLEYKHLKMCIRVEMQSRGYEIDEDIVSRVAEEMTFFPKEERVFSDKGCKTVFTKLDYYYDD
Streptavidin (Streptomyces avidinii), sequence (P22629 whole entry, looked up): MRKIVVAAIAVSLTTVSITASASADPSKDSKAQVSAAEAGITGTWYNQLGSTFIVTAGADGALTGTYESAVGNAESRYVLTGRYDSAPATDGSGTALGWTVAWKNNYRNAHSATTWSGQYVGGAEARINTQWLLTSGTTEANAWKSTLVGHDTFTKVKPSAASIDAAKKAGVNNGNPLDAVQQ
NADPH oxidase 4 (Homo sapiens), sequence (Q9NPH5 whole entry, looked up): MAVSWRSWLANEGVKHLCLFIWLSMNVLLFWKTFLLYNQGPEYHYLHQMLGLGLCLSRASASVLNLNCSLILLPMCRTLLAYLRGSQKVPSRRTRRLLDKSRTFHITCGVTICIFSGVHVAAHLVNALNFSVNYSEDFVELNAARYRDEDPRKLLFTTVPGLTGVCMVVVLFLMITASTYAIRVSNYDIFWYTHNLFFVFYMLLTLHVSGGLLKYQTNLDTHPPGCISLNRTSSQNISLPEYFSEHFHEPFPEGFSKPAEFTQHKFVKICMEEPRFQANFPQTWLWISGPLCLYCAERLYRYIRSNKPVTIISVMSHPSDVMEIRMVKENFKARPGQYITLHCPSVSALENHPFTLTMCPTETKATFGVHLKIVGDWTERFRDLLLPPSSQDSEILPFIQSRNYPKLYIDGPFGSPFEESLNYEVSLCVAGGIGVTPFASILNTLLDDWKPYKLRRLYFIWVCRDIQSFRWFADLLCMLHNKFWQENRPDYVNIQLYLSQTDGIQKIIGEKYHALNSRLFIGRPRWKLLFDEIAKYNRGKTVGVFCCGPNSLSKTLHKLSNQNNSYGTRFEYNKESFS
NADPH oxidase 2 (Homo sapiens), sequence (P04839 whole entry, looked up): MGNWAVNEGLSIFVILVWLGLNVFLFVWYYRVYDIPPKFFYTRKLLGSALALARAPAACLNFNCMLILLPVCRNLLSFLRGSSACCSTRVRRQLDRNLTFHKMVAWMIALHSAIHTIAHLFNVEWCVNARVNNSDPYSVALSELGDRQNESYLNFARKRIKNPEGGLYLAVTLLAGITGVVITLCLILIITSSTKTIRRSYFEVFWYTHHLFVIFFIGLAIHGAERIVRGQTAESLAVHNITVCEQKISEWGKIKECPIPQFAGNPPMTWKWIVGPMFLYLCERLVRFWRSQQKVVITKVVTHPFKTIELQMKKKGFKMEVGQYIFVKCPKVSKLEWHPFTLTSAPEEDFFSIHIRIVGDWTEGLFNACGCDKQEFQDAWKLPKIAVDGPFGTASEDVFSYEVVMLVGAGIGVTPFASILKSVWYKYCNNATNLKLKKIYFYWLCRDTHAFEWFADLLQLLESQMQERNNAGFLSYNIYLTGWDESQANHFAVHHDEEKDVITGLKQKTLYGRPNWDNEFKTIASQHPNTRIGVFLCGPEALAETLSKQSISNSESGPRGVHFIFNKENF

As to `CC(C)=C1C(=O)C(c2ccccc2)=C2CN3C(=O)N(CCc4ccccc4)C(=O)[C@]3(C)[C@H]21`, the composite z-score in experiment [1] was -0.0006; in experiment [6], 0.509; in experiment [7], -0.016; with Torsin-1A (Homo sapiens) [8], -0.656; with Torsin-1A (Homo sapiens) [9], -0.124; in experiment [10] it was -0.223. This compound came in with a composite z-score in [12] of 0.298. Further, the z-score is -2.42 (inactive) in experiment [2]; 0.64 (inactive) in experiment [3]; 0.0177 (inactive) in experiment [4]; 0.839 (inactive) in [5]; -2.52 (inactive) in experiment [11]; 28.2 (active) in [13]. In addition, the z-score was 24.2 (active) in [14]; 1.63 (inactive) in experiment [15]; 1.62 (inactive) in experiment [16]; -0.832 in experiment [17]; -1.16 (inactive) in experiment [18]; -1.55 (inactive) in experiment [19]. In [20], this compound showed a z-score of -0.718.
On to `CC(C)(C)N1CC=CC23O[C@@H]4/C=C\CCCOC(=O)C4[C@H]2C(=O)N(CCCO)[C@@H]3C1=O` (stereo not given in full), for which the composite z-score was -0.285 in experiment [1]; -0.773 in experiment [6]; -0.0112 in experiment [7]; 0.585 with Torsin-1A (Homo sapiens) [8]; 0.645 with Torsin-1A (Homo sapiens) [9]; 0.941 in experiment [10]. This compound also yielded a composite z-score in experiment [12] of 0.0927. The z-score was 0.317 (inactive) in [2]; 1.68 (inactive) in experiment [3]; -0.0697 (inactive) in [4]; -0.764 (inactive) in experiment [5]; -0.455 (inactive) in experiment [11]; 0.46 (inactive) in experiment [13]. For the same compound, the z-score in [14] is 0.223 (inactive); in experiment [15], -0.772 (inactive); in experiment [16], 0.429 (inactive); in experiment [17] it was 0.0241; in experiment [18], 1.63 (inactive); in experiment [19], 0.724 (inactive). In addition, the z-score in [20] came to 2.51.
On to `[N-]=[N+]=Nc1ccccc1[C@@H]1OC(c2ccc(OCCCO)cc2)=N[C@]1(CCS(=O)(=O)c1ccccc1)C(=O)NCC(O)CO` (stereo not given in full), for which the composite z-score in [1] is -0.0534; in experiment [6], 1.54; in experiment [7], 0.0051; with Torsin-1A (Homo sapiens) [8], 1.37; with Torsin-1A (Homo sapiens) [9], 1.61; in experiment [10], -0.475. This compound displayed a composite z-score in experiment [12] of 0.165. The z-score in experiment [2] is -1.33 (inactive); in experiment [3], -0.27 (inactive); in [4] it was 0.0827 (inactive); in experiment [5], 0.0767 (inactive); in [11] it was 0.401 (inactive); in [13], 28.9 (active). Further, the z-score in experiment [14] is 27.2 (active); in experiment [15], 1.08 (inactive); in experiment [16], 2.07 (inactive); in experiment [17] it was -0.158; in experiment [18], -3.11 (inactive); in experiment [19] it was -0.18 (inactive). For the same compound, the z-score in experiment [20] is -1.16.
As for `C=CCC(OC(C)=O)[C@@H]1[C@@H](N(Cc2ccc(-c3cccc(C(F)(F)F)c3)o2)C(=O)c2ccc(-c3ccccc3)cc2)c2cc(OCCCO)ccc2N1C(=O)c1ccc2ccccc2c1` (stereo not given in full), the composite z-score is -0.0266 in [1]; 0.177 in experiment [6]; -0.0279 in experiment [7]; -0.756 with Torsin-1A (Homo sapiens) [8]; -0.322 with Torsin-1A (Homo sapiens) [9]; 1.57 in experiment [10]. For the same compound, the composite z-score in [12] turned out to be 0.0718. The z-score in experiment [2] is -0.87 (inactive); in [3], -0.491 (inactive); in [4] it was -0.477 (inactive); in experiment [5], 0.308 (inactive); in [11] it was -0.251 (inactive); in [13], 0.7 (inactive). In addition, the z-score in [14] was -0.125 (inactive); in [15], 1.36 (inactive); in experiment [16] it was 0.408 (inactive); in experiment [17] it was 0.921; in experiment [18], -1.99 (inactive); in experiment [19], -1.98 (inactive). The compound also showed a z-score in experiment [20] of -1.09.
`CC[C@@H]1C=C(C(=O)O)[C@H](c2ccc(OC)cc2)N1S(=O)(=O)c1ccc(C)cc1`: the composite z-score in [1] was 0.0237; in experiment [6], 0.114; in experiment [7], -0.016; with Torsin-1A (Homo sapiens) [8], -0.579; with Torsin-1A (Homo sapiens) [9], 0.316; in [10], -0.236. In addition, the composite z-score in experiment [12] was -0.0449. In addition, the z-score in [2] is -1.09 (inactive); in experiment [3] it was 1.01 (inactive); in experiment [4] it was 0.0798 (inactive); in experiment [5] it was 0.0935 (inactive); in experiment [11], -1.46 (inactive); in experiment [13], 0.785 (inactive). The z-score is 0.453 (inactive) in experiment [14]; -0.51 (inactive) in [15]; 0.437 (inactive) in experiment [16]; -0.458 in [17]; 0.339 (inactive) in experiment [18]; -0.517 (inactive) in experiment [19]. The same compound displayed a z-score in [20] of -0.215.
